# Test results from the supplement of paper PMC10849652.
# The full data set covers some 8,800 targets. This sample favours those with a hit. About 0.5% of all pairs of compound and target were hits. A number with no mark means an inactive call.
# Legend:
# Assay in all cases: log2 fold change, soluble protein after heating vs DMSO (PISA); higher = thermal stabilisation; K562 lysate, 10 uM; active = over 0.2 and 3.5 SD of the protein, either way, in both replicates (recomputed)
# ibrutinib = compound: C=CC(=O)N1CCC[C@@H](n2nc(-c3ccc(Oc4ccccc4)cc3)c3c(N)ncnc32)C1 [ibrutinib]
# How it was run: (§1)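 Log-two fold change in thermal stability relative to solvent controls is reported from duplicates. For each sample, crude K562 extract from dounce-homogenised pellets in PBS pH 7.4 with 1 mM MgCl2, at 1 mg/mL protein, was treated with 10 μM compound for 30 min. Aliquots heated for 3 min across 48°C-58°C were pooled, brought to 0.5% NP-40 at 4°C and cleared at 21,000xg for 90 min. The supernatant was quantified by TMTpro 16plex LC-MS/MS with channel sums equalised.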
# [1] = compound: CC(=O)c1cnc2ccc(-c3cc(Cl)c(O)c(Cl)c3)nc2c1N[C@H]1CC[C@H](CN(C)C)CC1
# How it was run: as §1
# ralimetinib = compound: CC(C)(C)Cn1c(N)nc2ccc(-c3[nH]c(C(C)(C)C)nc3-c3ccc(F)cc3)nc21 [ralimetinib]
# How it was run: as §1
# [2] = compound: CC(C)(O)CC(=O)NCCn1ccc2ncnc(Nc3ccc(Oc4cccc(C(F)(F)F)c4)c(Cl)c3)c21
# How it was run: as §1
# [3] = compound: CC(C)C1=C2N=C(C=C(N2N=C1)NCC3=CC=CC=C3)NCCCCCCN
# How it was run: as §1
# [4] = compound: CC1=C(C(CC(=O)N1)C2=CC=C(C=C2)C(F)(F)F)C(=O)NC3=C(C=C4C(=C3)C=NN4)F
# How it was run: as §1
# [5] = compound: CC1=C(C2=C(C=C1)C(=O)C3=CC=CC=C3N2CCCN)C
# How it was run: as §1
# [6] = compound: CC1=C(C=C(C=C1)NC(=O)C2=CC(=CC=C2)C(C)(C)C#N)NC3=CC4=C(C=C3)N=CN(C4=O)C
# How it was run: as §1
# [7] = compound: CC1=C(C=C(C=C1)NC(=O)C2=CC(=CC=C2)N(C)C)NC(=O)C3=CC=C(C=C3)O
# How it was run: as §1
# [8] = compound: CC1=CC=C(C=C1)SC2=C3C=C(SC3=CN=C2)C(=O)N
# How it was run: as §1
# UniProt Q8TB03, sequence (Q8TB03 whole entry, looked up): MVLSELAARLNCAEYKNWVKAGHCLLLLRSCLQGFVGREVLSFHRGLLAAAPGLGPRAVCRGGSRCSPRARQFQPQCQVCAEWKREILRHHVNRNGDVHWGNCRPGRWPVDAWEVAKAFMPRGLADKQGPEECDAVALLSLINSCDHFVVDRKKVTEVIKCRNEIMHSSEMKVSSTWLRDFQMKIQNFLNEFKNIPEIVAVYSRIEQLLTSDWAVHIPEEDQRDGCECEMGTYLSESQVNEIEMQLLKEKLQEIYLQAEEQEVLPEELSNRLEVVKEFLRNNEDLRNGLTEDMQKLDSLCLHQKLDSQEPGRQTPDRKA
# UniProt P21964, sequence (P21964 whole entry, looked up): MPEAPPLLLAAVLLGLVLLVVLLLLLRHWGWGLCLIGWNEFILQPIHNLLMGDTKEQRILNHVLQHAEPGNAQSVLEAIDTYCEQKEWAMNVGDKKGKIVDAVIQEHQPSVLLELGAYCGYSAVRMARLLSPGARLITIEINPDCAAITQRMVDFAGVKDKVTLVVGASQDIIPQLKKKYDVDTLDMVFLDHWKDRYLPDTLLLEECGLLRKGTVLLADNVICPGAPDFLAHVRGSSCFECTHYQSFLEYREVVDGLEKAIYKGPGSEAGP
# UniProt Q13217, sequence (Q13217 whole entry, looked up): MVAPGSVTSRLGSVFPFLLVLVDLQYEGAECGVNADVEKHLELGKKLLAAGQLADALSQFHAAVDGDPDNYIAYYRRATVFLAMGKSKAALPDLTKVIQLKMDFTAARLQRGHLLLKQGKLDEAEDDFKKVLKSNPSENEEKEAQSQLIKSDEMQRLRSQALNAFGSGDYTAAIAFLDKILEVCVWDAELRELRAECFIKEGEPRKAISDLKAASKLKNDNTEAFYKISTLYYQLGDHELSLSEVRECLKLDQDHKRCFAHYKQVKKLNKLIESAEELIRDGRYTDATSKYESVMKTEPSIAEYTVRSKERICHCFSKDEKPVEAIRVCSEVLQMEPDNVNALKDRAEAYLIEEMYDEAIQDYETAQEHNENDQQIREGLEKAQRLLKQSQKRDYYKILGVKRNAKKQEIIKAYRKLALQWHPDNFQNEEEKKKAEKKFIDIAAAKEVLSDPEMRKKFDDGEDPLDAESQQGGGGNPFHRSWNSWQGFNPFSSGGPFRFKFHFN
# UniProt P50416, sequence (P50416 whole entry, looked up): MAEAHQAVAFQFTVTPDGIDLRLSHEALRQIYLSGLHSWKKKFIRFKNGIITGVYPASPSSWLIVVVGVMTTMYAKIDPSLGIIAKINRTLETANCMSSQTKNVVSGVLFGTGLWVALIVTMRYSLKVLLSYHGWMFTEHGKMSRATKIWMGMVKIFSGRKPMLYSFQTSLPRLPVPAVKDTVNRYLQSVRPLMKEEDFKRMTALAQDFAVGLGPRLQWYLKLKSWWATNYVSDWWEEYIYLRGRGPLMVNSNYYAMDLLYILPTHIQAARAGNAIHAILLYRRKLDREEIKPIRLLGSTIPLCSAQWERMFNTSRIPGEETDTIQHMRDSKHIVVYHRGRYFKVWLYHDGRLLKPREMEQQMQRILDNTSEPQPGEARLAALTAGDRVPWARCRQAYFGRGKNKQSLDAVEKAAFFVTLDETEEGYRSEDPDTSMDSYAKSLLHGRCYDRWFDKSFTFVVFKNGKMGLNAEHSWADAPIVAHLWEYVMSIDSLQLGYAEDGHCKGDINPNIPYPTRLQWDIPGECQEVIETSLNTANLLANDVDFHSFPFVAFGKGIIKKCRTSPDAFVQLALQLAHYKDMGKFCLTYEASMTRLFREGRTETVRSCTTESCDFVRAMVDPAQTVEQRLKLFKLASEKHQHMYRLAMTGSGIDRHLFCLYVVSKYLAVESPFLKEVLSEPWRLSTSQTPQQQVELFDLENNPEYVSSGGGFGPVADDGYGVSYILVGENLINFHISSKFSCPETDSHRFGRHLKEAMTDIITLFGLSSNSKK
# UniProt P26374, sequence (P26374 whole entry, looked up): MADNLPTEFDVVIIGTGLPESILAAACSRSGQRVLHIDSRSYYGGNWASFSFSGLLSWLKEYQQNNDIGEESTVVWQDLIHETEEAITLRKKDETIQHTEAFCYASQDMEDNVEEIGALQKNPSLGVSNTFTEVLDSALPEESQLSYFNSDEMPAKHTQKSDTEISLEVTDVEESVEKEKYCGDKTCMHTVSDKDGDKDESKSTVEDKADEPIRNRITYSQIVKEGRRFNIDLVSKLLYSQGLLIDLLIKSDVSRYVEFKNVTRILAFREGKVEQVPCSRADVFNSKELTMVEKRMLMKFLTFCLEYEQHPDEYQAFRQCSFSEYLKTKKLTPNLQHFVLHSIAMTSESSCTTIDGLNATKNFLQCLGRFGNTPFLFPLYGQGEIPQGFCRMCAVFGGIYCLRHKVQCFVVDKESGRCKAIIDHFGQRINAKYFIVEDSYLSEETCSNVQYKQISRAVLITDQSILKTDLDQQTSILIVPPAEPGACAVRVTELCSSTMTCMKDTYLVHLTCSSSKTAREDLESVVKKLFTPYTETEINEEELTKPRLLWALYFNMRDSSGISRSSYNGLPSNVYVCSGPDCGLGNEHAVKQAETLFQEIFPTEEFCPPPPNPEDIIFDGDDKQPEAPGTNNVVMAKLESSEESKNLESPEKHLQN
# UniProt Q9Y2V7, sequence (Q9Y2V7 whole entry, looked up): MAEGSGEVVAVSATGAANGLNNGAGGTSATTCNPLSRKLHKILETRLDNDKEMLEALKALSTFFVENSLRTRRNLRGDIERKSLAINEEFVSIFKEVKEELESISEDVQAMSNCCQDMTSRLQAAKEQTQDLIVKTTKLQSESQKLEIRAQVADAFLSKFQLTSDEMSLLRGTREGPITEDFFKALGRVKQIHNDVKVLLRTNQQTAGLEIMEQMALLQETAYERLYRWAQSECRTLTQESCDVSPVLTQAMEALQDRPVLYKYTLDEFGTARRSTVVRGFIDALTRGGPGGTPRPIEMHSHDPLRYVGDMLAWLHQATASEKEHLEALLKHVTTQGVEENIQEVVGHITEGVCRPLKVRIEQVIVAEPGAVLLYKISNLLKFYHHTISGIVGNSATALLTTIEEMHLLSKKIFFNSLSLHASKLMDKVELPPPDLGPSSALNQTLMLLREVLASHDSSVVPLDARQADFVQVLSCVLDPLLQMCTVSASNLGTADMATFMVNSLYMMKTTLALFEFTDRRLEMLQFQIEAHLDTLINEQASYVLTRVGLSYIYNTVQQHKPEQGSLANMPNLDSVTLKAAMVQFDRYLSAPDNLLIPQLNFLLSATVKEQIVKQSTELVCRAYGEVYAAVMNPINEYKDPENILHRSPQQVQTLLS
# UniProt P99999, sequence (P99999 whole entry, looked up): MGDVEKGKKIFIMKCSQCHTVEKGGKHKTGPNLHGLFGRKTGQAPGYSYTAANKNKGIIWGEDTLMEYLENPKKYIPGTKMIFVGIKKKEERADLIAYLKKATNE
# UniProt P39880, sequence (P39880 whole entry, looked up): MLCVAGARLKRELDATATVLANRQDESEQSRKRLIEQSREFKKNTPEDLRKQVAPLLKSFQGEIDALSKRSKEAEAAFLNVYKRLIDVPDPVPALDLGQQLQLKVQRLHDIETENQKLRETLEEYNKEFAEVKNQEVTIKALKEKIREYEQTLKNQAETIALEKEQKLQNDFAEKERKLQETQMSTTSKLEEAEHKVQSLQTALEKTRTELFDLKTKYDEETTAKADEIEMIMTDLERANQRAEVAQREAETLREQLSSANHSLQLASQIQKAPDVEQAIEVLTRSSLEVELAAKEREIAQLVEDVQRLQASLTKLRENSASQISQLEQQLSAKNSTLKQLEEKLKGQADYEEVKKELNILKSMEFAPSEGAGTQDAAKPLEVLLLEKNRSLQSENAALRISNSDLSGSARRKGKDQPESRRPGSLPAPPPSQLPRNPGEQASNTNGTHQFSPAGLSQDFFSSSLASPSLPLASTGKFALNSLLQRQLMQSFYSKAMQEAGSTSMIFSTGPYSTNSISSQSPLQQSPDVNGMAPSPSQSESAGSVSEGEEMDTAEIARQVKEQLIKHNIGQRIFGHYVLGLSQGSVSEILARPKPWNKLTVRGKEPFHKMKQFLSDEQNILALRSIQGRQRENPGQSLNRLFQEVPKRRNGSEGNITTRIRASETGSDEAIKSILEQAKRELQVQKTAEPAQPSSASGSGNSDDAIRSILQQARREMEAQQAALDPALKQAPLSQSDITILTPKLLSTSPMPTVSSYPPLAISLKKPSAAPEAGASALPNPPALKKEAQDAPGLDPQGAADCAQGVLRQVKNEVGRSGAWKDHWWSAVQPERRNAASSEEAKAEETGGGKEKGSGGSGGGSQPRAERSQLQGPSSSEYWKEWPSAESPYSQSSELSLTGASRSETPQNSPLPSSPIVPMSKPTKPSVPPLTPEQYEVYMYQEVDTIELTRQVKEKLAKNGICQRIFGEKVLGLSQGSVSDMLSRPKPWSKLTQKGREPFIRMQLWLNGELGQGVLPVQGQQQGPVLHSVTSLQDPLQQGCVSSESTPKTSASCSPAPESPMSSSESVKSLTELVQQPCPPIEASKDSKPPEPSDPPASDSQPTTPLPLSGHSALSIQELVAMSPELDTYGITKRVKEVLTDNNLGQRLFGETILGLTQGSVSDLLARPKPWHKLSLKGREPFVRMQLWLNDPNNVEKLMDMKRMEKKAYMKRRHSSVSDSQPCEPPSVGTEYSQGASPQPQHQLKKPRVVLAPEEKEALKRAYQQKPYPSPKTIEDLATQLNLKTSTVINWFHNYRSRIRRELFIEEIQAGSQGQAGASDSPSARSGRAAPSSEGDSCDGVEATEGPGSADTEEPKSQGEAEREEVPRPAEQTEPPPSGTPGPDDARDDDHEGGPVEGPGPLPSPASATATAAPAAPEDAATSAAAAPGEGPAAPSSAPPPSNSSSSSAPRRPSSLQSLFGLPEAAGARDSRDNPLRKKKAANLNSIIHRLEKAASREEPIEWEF
# UniProt Q99766, sequence (Q99766 whole entry, looked up): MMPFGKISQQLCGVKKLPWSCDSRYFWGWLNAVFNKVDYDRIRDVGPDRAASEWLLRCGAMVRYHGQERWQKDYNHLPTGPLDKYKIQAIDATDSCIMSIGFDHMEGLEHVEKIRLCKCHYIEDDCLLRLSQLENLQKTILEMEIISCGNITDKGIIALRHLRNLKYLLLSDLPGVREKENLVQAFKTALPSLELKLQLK
Target,log2 fold change (ibrutinib),log2 fold change [1],log2 fold change (ralimetinib),log2 fold change [2],log2 fold change [3],log2 fold change [4],log2 fold change [5],log2 fold change [6],log2 fold change [7],log2 fold change [8]
DNAH10 (UniProt Q8IVF4),0.038,-0.017,-0.123,-0.112,-0.015,-0.04,-0.069,0.137,-0.014,-0.051
DICER1 (UniProt Q9UPY3),-0.011,0.037,0.019,-0.055,0.012,0.044,0.003,0.018,0.013,0
CTPS2 (UniProt Q9NRF8),0.021,0.006,0.017,-0.026,-0.011,0.008,-0.004,0.009,0.005,-0.009
DCP2 (UniProt Q8IU60),-0.005,-0.005,0.067,0.003,0.006,0.021,0.034,-0.043,0.081,-0.002
DMAC2L (UniProt Q99766),0.046,-0.046,0.037,-0.017,0.017,0.005,-0.018,0.008,-0.043,-0.019
CUX1 isoform 3 (UniProt P39880),0.073,0.002,0.003,-0.061,0.017,-0.022,0.003,-0.051,0.012,0.005
COMT (UniProt P21964),0.01,0.019,0.01,0.016,0.009,-0.045,0.002,0.031,0.019,0.01
CIC (UniProt I3L1Q4),0.005,,,,,,,,,
DHRS11 (UniProt Q6UWP2),0.028,-0.008,0.028,-0.014,0.048,-0.005,-0.029,0.007,0.015,0.03
CPT1A (UniProt P50416),0.042,-0.021,-0.016,0.008,-0.026,-0.009,-0.041,-0.05,-0.008,0.017
DAZAP1 (UniProt Q96EP5),-0.031,-0.011,-0.124,0.133,-0.023,-0.062,-0.015,-0.359 (active),-0.031,-0.009
CXorf38 (UniProt Q8TB03),0.054,0.015,-0.008,-0.007,0.062,-0.095,0.016,-0.002,-0.015,0.025
CHML (UniProt P26374),-0.029,-0.017,-0.008,-0.004,-0.009,-0.012,0,-0.003,-0.017,-0.006
COQ9 (UniProt O75208),0.104,0.023,0.015,-0.008,-0.036,0.017,0.007,-0.024,0.037,0
CKM (UniProt P06732),-0.002,0.056,0.046,-0.076,0.002,-0.001,-0.029,0.044,0.005,-0.02
CIP2A (UniProt Q8TCG1),0.022,0.001,0.052,-0.046,-0.03,0.009,0.003,0,0.059,-0.033

Target,log2 fold change (ibrutinib),log2 fold change [1],log2 fold change (ralimetinib),log2 fold change [2],log2 fold change [3],log2 fold change [4],log2 fold change [5],log2 fold change [6],log2 fold change [7],log2 fold change [8]
DNAJC3 (UniProt Q13217),0.009,-0.004,-0.022,0.007,-0.021,0.024,0.006,-0.011,-0.054,-0.018
DGCR8 (UniProt Q8WYQ5),0.031,-0.049,0.014,-0.014,0.015,0.02,-0.018,-0.219,0.071,-0.006
CXCL14 (UniProt O95715),-0.012,,,,,,,,,
CNIH4 (UniProt Q9P003),0.13,-0.014,0.006,-0.152,0.278,0.066,-0.115,-0.008,0.211,-0.024
CYCS (UniProt P99999),0.027,0.024,0,0.004,-0.016,-0.05,-0.005,0.012,-0.015,0.031
DNM2 (UniProt P50570),0.014,0,0.013,0.013,0.018,0.011,0.024,-0.016,0.006,0.004
DDX54 isoform 2 (UniProt Q8TDD1),-0.005,0.006,0.036,0.023,-0.001,0.02,-0.054,-0.054,-0.006,0.013
CYP24A1 (UniProt Q07973),0.01,-0.036,-0.03,-0.159,0.019,-0.05,-0.051,0.183,0.007,-0.067
DCTN1 (UniProt Q14203),-0.005,0.01,0.013,-0.02,-0.006,0.001,0.011,-0.013,0.009,0.011
CNOT4 isoform 6 (UniProt O95628),-0.004,0.021,0.033,-0.007,-0.003,0.049,0.037,-0.281 (active),-0.026,0.012
DES (UniProt P17661),0.044,0,0.025,-0.16,-0.01,-0.026,-0.045,0.057,-0.017,-0.057
COG6 (UniProt Q9Y2V7),-0.003,0.005,0.016,-0.059,-0.028,-0.017,0.016,0.004,0.033,0.021
DCUN1D4 isoform 3 (UniProt Q92564),0.064,0.078,-0.033,-0.057,0.018,-0.009,-0.078,-0.027,0.029,-0.059
CKAP5 (UniProt Q14008),-0.024,-0.008,0.015,-0.012,-0.007,0.007,0.005,-0.013,0.023,0.006
COASY isoform 2 (UniProt Q13057),0.024,-0.015,0.103,0.002,-0.003,0.013,-0.001,-0.013,0.037,0.014
